The first test addresses KCNMB2. The experiment in a line: pooled miR-30 sensor sort-seq; sequence = guide strand. Conditions: shRNA.
On to TGTTAGGATAACACTCTTCTGG, for which the sensor-assay potency score (higher = more potent) was -0.415.
The same measure, in the same setting: to TTGATTTTTATTGTCTCTTCTG belongs -0.466; to TTTGTTAGGATAACACTCTTCT, 0.649.
For TAGGATAACACTCTTCTGGTTT, the sensor-assay potency score (higher = more potent) was determined as 0.203.
Same read-out and setting: then TTAGGATAACACTCTTCTGGTT, with -1.15; and TTTTATTGTCTCTTCTGTGTGG, with 0.163.
Same read-out and setting: then TTATTGTCTCTTCTGTGTGGTA, with -0.319.
TTTTGTTAGGATAACACTCTTC came in with a sensor-assay potency score (higher = more potent) of -0.026.
For TAACACTCTTCTGGTTTCCTTC, the sensor-assay potency score (higher = more potent) was -0.332.
Turning to TAGGGAACTCATAACAGACTGC, the sensor-assay potency score (higher = more potent) was -0.389.
On the same count and under the same terms, then TTTATTGTCTCTTCTGTGTGGT, with 0.74; and TTCCATGACAACATTCACCAGG, with -0.0986.

In another test the target is KCNN2. Described as above. To be noted: shRNA.
Turning to ATTGATATCAACCACATCGCTC, the sensor-assay potency score (higher = more potent) is -0.533.
Still for that read-out and setting: then TTCTTAATTGATGAATAGCTTG, with -1.14; and ATGAACAACTGTATTTCCCTGG, with 0.818.
On the same count and under the same terms, to TAATTGATGAATAGCTTGCAGG belongs -0.772; to TTCTCGAAGTCTTCACTCCTTT, -0.431; to TTGATGAATAGCTTGCAGGAAT, -0.859.
Still for that read-out and setting: to TTGTCGTAGCTCTCCATCTGAG belongs -1.04; to TACTTTTGCATGATCTATCTTT, -0.0765.
Sequence TAGCTTGCAGGAATTTTCGTTG yielded a sensor-assay potency score (higher = more potent) of -0.466.
Still for that read-out and setting: to TTAATTGATGAATAGCTTGCAG belongs 0.193; to TTAGACACCACGATCTCGGGGG, 1.02; to TTACACTTCTTAATTGATGAAT, -0.837.

The next test deals with KCNN3. The description is as above. To be noted: shRNA.
In turn, ATACATGACATTCTGCATCTTG displayed a sensor-assay potency score (higher = more potent) of 0.37.
On the same count and under the same terms, then TTCTTTAGCAGCTTTGTGTGTT, with 0.0976.
On to AAAGTTACTAGTTACGTCCTGC, for which the sensor-assay potency score (higher = more potent) came to 0.827.
In the case of TTCTCCAGGTCTTCGCTCCGGT, the sensor-assay potency score (higher = more potent) was -0.356.
The same measure, in the same setting: to TTGTCGATCACGAAGAGCTGGA belongs 0.137; to TAGATTAACCATGTTTCCCGAA, -0.326.
Still for that read-out and setting: to TTGGTCACTCAGCTTCCTCTGT belongs -0.263; to TAGGTCATGGCTATCCGCCAGT, -0.594.
Still for that read-out and setting: then TAAGTCATACATGACATTCTGC, with 0.0328; and TTTGGCATGGTCAATCTTCTTT, with -0.404.
The sequence TTGAAGTTGATCTTGTTGAGGG gave a sensor-assay potency score (higher = more potent) of 0.397.
On the same count and under the same terms, to TACATGACATTCTGCATCTTGG belongs -0.595.

For the origin of these results see the OligoGym collection.
Further: reference of the scale not given here.
